Source: PubChem BioAssay (NCI)
Compounds without any hit were thinned out: in the full panel of roughly 83,000, 20% have a hit.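 Values shown are percent growth following 48 h exposure of cells in 96-well plates to a single concentration of compound; below 10 was considered active.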 Activity calls are given as the source filed them.

Key:
Assay in all cases: NCI-60 one-dose screen, 48 h (100 = growth as untreated, 0 = no growth, -100 = all killed)
Conditions in all cases: 10 µM unless noted
[1] = test system: NCI-H23 lung
[2] = test system: NCI-H226 lung
[3] = test system: NCI-H322M lung
[4] = test system: HOP-62 NSCLC
[5] = test system: NCI-H460 lung
[6] = test system: HOP-92 NSCLC
[7] = test system: NCI-H522 lung
[8] = test system: A549/ATCC NSCLC
[9] = test system: 786-0 renal
[10] = test system: COLO 205 colon

Measured: growth

Nc1nc(N)c(N=Nc2ccccc2)c(-c2ccccc2)n1
inactive: [1] 65.4% | [2] 55.4% | [3] 70.1% | [4] 46.9% | [5] 48.7% | [6] 38.8% | [7] 49.2% | [8] 63.8% | [9] 60.7% | [10] 65.8%

CC(=O)Oc1ccc(OC(C)=O)c2ccccc12
active: [6] -88.6%
inactive: [1] 95.6% | [2] 74.9% | [3] 106% | [4] 90.2% | [5] 107% | [7] 61.6% | [8] 98.7% | [9] 107% | [10] 112%

CN(C)CCCNC(=O)c1cncnc1Nc1ccc(OCc2cccc(F)c2)c(Cl)c1
active: [3] 4.56% | [4] -56% | [5] -75.1% | [7] -60.4% | [8] -58% | [9] -78.7% | [10] -71.3%
inactive: [1] 61.5% | [2] 89% | [6] 24.6%

Cc1c(CC(=S)N2CCOCC2)nnn1-c1cccc(C(F)(F)F)c1
inactive: [1] 107% | [2] 107% | [3] 109% | [4] 101% | [5] 103% | [6] 111% | [7] 89.6% | [8] 107% | [9] 110% | [10] 119%

NC(=O)c1cnc(Nc2cccc(N)c2)nc1NCCCNC(=O)C1CCC1
inactive: [1] 79.8% | [2] 69.1% | [3] 86.6% | [4] 46.6% | [5] 69.8% | [6] 123% | [7] 64.5% | [8] 87.7% | [9] 76.8% | [10] 28.2%

Cc1ccc(-c2csc(NC(=O)c3ccccc3CN3C(=O)c4ccccc4C3=O)n2)cc1
inactive: [1] 93.3% | [2] 92% | [3] 95.1% | [4] 99.1% | [5] 109% | [6] 89.6% | [7] 82.1% | [8] 86.4% | [9] 95.8% | [10] 103%

CCOC(=O)c1[nH]c2c(c1C)-c1[nH]c(=O)c(S(=O)(=O)c3ccccc3)cc1SC2
inactive: [1] 35.4% [100 µM] | [2] 37.9% [100 µM] | [3] 42.4% [100 µM] | [4] 34.3% [100 µM] | [5] 38.2% [100 µM] | [8] 43.7% [100 µM] | [9] 21.1% [100 µM]
active: [6] -27.4% [100 µM] | [7] -0.182% [100 µM] | [10] -25.8% [100 µM]

COC(=O)CCC/C=C\C[C@H]1C=CC(=O)/C1=C/C[C@@H](O)C/C=C\CC(F)(F)F
inactive: [3] 46.9%
active: [1] -15.2% | [2] -48% | [4] -12.4% | [5] -47.2% | [6] -18.8% | [7] -56.6% | [8] -3.51% | [9] -39.5% | [10] -36.2%

CCOc1c(OC)cc2c(c1O)C(=O)N[C@@H]1[C@@H](O)[C@@H](O)[C@H](O)C[C@@H]21
inactive: [1] 107% | [2] 99.8% | [3] 103% | [4] 98.6% | [5] 112% | [6] 85.2% | [7] 92.3% | [8] 94.7% | [9] 102% | [10] 115%

O=C(Cc1cccc(OC(F)(F)F)c1)Nc1ccc(CCCCc2nnc(NC(=O)Cc3ccccn3)s2)nn1
active: [6] -4.64%
inactive: [1] 80.3% | [2] 60.6% | [3] 39.8% | [4] 74.5% | [5] 74.2% | [7] 44.3% | [8] 43.2% | [9] 46.3% | [10] 88.8%

O=S(=O)(NCCNc1nccc(-c2c(-c3cccc(O)c3)nc3occn23)n1)c1ccc(Br)cc1
inactive: [1] 53.2% | [2] 37.1% | [3] 42.3% | [4] 45.2% | [5] 31.2% | [6] 33.2% | [7] 24.5% | [8] 20.9% | [9] 45.8% | [10] 18.4%

O=C1c2ccccc2C(=O)c2c1c(C(=O)NCc1ccccc1)c1ccccn21
inactive: [1] 101% | [2] 100% | [3] 99.4% | [4] 94.4% | [5] 107% | [6] 91.7% | [7] 73.4% | [8] 76.8% | [9] 94.5% | [10] 108%

C[C@]1(O)CC(=O)[C@]2(O)C3=C(C=C[C@]2(O)C1)C(=O)c1c(O)cccc1C3=O
inactive: [2] 89.3% | [3] 86.1% | [4] 49% | [5] 74.9% | [8] 103%
active: [1] -6.78% | [6] -12.2% | [7] -59.5% | [9] 9.83% | [10] -81.3%

O=C(O)[C@@H](Cc1ccc2ccccc2c1)NC(=O)n1c2ccccc2c2ccccc21
active: [5] 9.11% | [7] -7.97% | [10] -35.2%
inactive: [1] 34.8% | [2] 85.9% | [3] 49% | [4] 31.3% | [6] 39.5% | [8] 44.3% | [9] 27.7%

CN(C)c1ccc(-c2nc(-c3ccccc3)c(-c3ccccc3)[nH]2)cc1
inactive: [1] 92.2% | [2] 106% | [3] 85.9% | [4] 100% | [5] 88.9% | [6] 52.2% | [7] 77.4% | [8] 99.5% | [9] 94.6% | [10] 129%

Cc1nn(-c2cc(NC3CCC(O)CC3)c3c(=O)[nH]c(CCC(F)(F)F)cc3c2)c2c1C(=O)CC(C)(C)C2 (stereo not given)
inactive: [1] 20.3% | [2] 67.8% | [3] 56.5% | [4] 44% | [5] 21% | [6] 54.5% | [7] 49.5% | [8] 38.8% | [9] 43.9% | [10] 36.9%

CCN(CC)CCN1C(=O)c2c(c(C)c3c(oc4ccc(OC)cc43)c2C)C1=O
inactive: [1] 97.9% | [2] 14.3% | [3] 95.2% | [4] 93.7% | [5] 74.3% | [6] 84.7% | [7] 95% | [8] 94.5% | [10] 96.1%
active: [9] -30%

Cc1cc2c(cc1C)N(C(=O)CCl)CC(=O)N2
active: [7] -81.7% | [10] -95.6%
inactive: [1] 55.7% | [2] 33.1% | [3] 95% | [4] 73.4% | [5] 88.7% | [6] 93.4% | [8] 88.1% | [9] 51.2%

CCCCNC(=O)Oc1ccc(/C(=C(/C)Cc2ccc(OC)cc2)c2ccc(OCCN3CCCCCC3)cc2)cc1
inactive: [1] 85% | [2] 101% | [3] 97.1% | [4] 85.6% | [5] 53.8% | [6] 53.3% | [7] 68.5% | [8] 68% | [9] 76.3% | [10] 57%

N#CC1=C(N)Oc2ccc3ccccc3c2C1c1ccc([N+](=O)[O-])cc1 (stereo not given)
inactive: [1] 78.2% | [2] 87.4% | [3] 89.3% | [4] 81.8% | [5] 93.3% | [6] 121% | [7] 73.5% | [8] 93.7% | [9] 88.1% | [10] 102%

CCNC(=O)Oc1ccc(/C(=C(/C)Cc2ccc(OC)cc2)c2ccc(OCCN3CCCCC3)cc2)cc1
inactive: [1] 87.7% | [2] 86.5% | [3] 89.2% | [4] 91.5% | [5] 35.7% | [6] 44.4% | [7] 72.8% | [8] 62% | [9] 72.6% | [10] 20.9%

CCc1n(Cc2ccc3ccccc3n2)cc[n+]1Cc1ccc2ccccc2n1
active: [6] -11.9% | [7] -3.51% | [10] -38.9%
inactive: [1] 16% | [2] 48.4% | [3] 73.1% | [4] 40.9% | [5] 34.8% | [8] 57.4% | [9] 77.6%

C#CC#CC#CC#CC#CC#CC#CC#CC[C@@H]1OC[C@@H](COC(=O)O[C@@H](C(=O)O[C@H]2C[C@@]3(O)[C@@H](OC(=O)c4ccccc4)[C@@H]4[C@]5(OC(C)=O)CO[C@@H]5C[C@H](O)[C@@]4(C)C(=O)[C@H](OC(C)=O)C(=C2C)C3(C)C)[C@@H](NC(=O)c2ccccc2)c2ccccc2)O1
inactive: [1] 27.1% | [2] 32.3% | [3] 23.5% | [4] 95.2% | [5] 99.7% | [6] 42.9% | [7] 92.4% | [8] 94.7% | [9] 16.3% | [10] 108%

N#Cc1cccc(C2C3=C(COC3=O)N(CCO)c3cc4c(cc32)OCO4)c1 (stereo not given)
active: [10] 8.4%
inactive: [1] 44% | [2] 74.9% | [3] 49.3% | [4] 32.2% | [5] 14.8% | [6] 42.4% | [7] 17% | [8] 39.5% | [9] 24.9%

CCN1C(=O)N(CC)C2C1NN=c1s/c(=C\c3cnc(C)n3C)c(=O)n12 (stereo not given)
inactive: [1] 38.1% | [2] 53.3% | [3] 29.6% | [4] 34.4% | [6] 43% | [8] 15.8% | [9] 28.4% | [10] 14.5%
active: [5] 4.44% | [7] -14.4%

COc1ccc(Cn2cc(C(=O)N=Nc3c(O)[nH]c4c(C)cccc34)nn2)cc1
inactive: [1] 89.1% | [2] 75.1% | [3] 89.6% | [4] 106% | [5] 73.1% | [6] 51.3% | [7] 77.5% | [8] 85.3% | [9] 43.5% | [10] 108%
